Bioassay records deposited in PubChem by several laboratories.
EWS-Fli inh – EWS/Fli-driven NR0B1 reporter inhibitors, primary screen, A673 cells, NR0B1 luciferase, luminescence, MLPCN library | viability-normalised | inhibition, % at 12.6 µM | 350,000 compounds, 0.67% hits;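 active means mean inhibition of at least 50% after viability correction, with every replicate also passing that limit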;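 further: firefly luciferase signal divided by Alamar Blue viability fluorescence both relative to DMSO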
PAX8 inh HTS – inhibitors of PAX8-driven TPO luciferase reporter, primary screen, RMG-I cells, single concentration; SteadyGlo, 24 h; inhibition, % at 12.6 µM; 360,000 compounds, 1.2% hits; AID 652154, 2013;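 active means mean replicate inhibition at least 60% with every replicate also reaching 60%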;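 further: luciferase light reporting Pax8 driven TPO promoter activity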
TRPM1 prom inh – inhibitors of MITF-dependent TRPM1 promoter reporter, primary screen, cell-based, SK-MEL-5, single point, luciferase | SK-MEL-5 TRPM1 promoter luciferase, 24 h | inhibition, % at 12.5 µM | 330,000 compounds, 0.83% hits | AID 488899, 2010;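 active means mean inhibition across replicates of 60% or more, whatever share of single replicates reaches that level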
Shn3 3UTR inh – reduction of Shn3 3'UTR firefly luciferase signal, primary screen, Schnurri-3 inhibitor project, cell-based, Clone20 osteoblasts, set 2; Clone20 osteoblast Shn3 3'UTR firefly luciferase, 24 h; inhibition, % at 12.5 µM; 360,000 compounds, 0.52% hits; AID 588674, 2011;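 active means mean inhibition of at least 75% with every replicate also reaching 75%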
Peg3 prom inh – Peg3 promoter-driven luciferase inhibitors, primary screen, cell-based, HeLa, luciferase luminescence. 360,000 compounds, 1.7% hits. inhibition, % at 20 µM. HeLa PEG-Prom luciferase reporter, overnight;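 active means inhibition of at least 50% at 20 µM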
ABHD5-PLIN5 inh – ABHD5-PLIN5 interaction inhibitors, primary screen, cell lysate, split luciferase complementation, luminescence. Split G. princeps luciferase complementation, 4 h. inhibition, % at 4 µM. 360,000 compounds, 0.78% hits. AID 602281, 2012;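 active means inhibition above the mean inhibition across every tested compound plus 3 SD, cut at about 22% in these data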
Target sequence (Q00G26 whole entry, looked up): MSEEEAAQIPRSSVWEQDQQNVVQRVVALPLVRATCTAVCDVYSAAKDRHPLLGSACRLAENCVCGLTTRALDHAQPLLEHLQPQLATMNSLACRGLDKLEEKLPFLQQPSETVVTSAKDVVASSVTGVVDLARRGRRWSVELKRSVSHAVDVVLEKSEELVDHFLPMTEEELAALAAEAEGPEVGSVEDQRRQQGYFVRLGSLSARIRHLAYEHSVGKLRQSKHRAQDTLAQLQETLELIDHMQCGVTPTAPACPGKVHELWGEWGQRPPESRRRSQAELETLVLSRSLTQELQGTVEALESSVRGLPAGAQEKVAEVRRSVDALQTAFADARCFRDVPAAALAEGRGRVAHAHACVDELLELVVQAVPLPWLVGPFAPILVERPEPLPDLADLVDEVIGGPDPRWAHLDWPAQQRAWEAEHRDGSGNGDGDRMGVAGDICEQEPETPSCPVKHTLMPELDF
Target sequence (Q8WTS1 whole entry, looked up): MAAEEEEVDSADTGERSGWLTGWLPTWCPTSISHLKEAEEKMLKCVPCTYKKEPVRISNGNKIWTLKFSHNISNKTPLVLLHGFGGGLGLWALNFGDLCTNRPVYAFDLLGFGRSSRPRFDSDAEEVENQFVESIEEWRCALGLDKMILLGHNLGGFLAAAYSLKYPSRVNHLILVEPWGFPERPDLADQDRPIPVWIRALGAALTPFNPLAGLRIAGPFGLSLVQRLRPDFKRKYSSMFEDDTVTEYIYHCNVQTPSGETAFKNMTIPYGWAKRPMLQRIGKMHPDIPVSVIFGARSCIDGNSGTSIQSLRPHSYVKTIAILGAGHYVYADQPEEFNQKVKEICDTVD
ABHD5 PLIN5 conf – ABHD5-PLIN5 interaction inhibitors, confirmation, biochemical, luminescence; shares compounds with ABHD5-PLIN5 inh; inhibition, % at 4 µM; 2,200 compounds, 67% hits; AID 651612, 2012; in the data active means inhibition above about 23%
HNF4 counter – HNF4 dimerization inhibitors, counter-screen for ABHD5-PLIN5 interaction inhibitor project, biochemical, split-luciferase complementation, luminescence; shares compounds with ABHD5-PLIN5 inh; inhibition, % at 4 µM; 2,200 compounds, 77% hits; AID 651674, 2012;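 active means mean inhibition across replicate wells exceeding the computed hit threshold, cut at about 13% in these data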;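 further: light from luciferase halves that rejoin when HNF4 fusion proteins dimerize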
Hits are given with their value. Most compounds without a hit are left out; they make up all but 3% or so of the library.

Results for COc1ccc(C(=O)C(CN2CCOCC2)c2ccccc2)cc1F (stereo not given) ?
TRPM1 prom inh: inactive; Shn3 3UTR inh: inactive; Peg3 prom inh: 95; ABHD5-PLIN5 inh: 24; ABHD5 PLIN5 conf: inactive; HNF4 counter: 63

How did COc1ccc(N/N=C(\C#N)C(=N)SCc2ccccc2)cc1 do in these assays?
EWS-Fli inh: inactive; PAX8 inh HTS: inactive; TRPM1 prom inh: inactive; Shn3 3UTR inh: inactive; Peg3 prom inh: inactive; ABHD5-PLIN5 inh: 39; ABHD5 PLIN5 conf: 38; HNF4 counter: 37

Results for COc1ccccc1N1CCNC(C)C1=O (stereo not given) ?
EWS-Fli inh: inactive; PAX8 inh HTS: inactive; TRPM1 prom inh: inactive; Shn3 3UTR inh: inactive; Peg3 prom inh: inactive; ABHD5-PLIN5 inh: 57.2; ABHD5 PLIN5 conf: inactive; HNF4 counter: 14.7

Results for CCOc1cc(/C=C2\COc3ccccc3C2=O)ccc1OCC(=O)N(C)C ?
EWS-Fli inh: inactive; PAX8 inh HTS: inactive; TRPM1 prom inh: inactive; Shn3 3UTR inh: inactive; Peg3 prom inh: 62.1; ABHD5-PLIN5 inh: 60.7; ABHD5 PLIN5 conf: 77.1; HNF4 counter: 69.3

What do the screens show for `CC(C)[C@H](NS(=O)(=O)c1ccccc1)C(=O)OCC(=O)N1N=C(c2ccc(Cl)cc2)CC1c1ccco1` (stereo not given in full)?
EWS-Fli inh: inactive; PAX8 inh HTS: inactive; TRPM1 prom inh: inactive; Shn3 3UTR inh: inactive; Peg3 prom inh: inactive; ABHD5-PLIN5 inh: 24; ABHD5 PLIN5 conf: 48; HNF4 counter: 56

What do the screens show for `Cc1cc(N/N=C/c2cccc(Cl)c2)nc(NCc2ccccc2)n1`?
PAX8 inh HTS: inactive; TRPM1 prom inh: inactive; Shn3 3UTR inh: inactive; Peg3 prom inh: inactive; ABHD5-PLIN5 inh: inactive

Results for Cc1ccc(S(=O)(=O)N/N=C\c2ccc([N+](=O)[O-])o2)cc1C ?
PAX8 inh HTS: inactive; TRPM1 prom inh: inactive; Shn3 3UTR inh: inactive; Peg3 prom inh: inactive; ABHD5-PLIN5 inh: inactive

What do the screens show for `Oc1c(C(c2ccccc2)N2CCCCC2)ccc2ccccc12` (stereo not given)?
EWS-Fli inh: inactive; PAX8 inh HTS: inactive; Shn3 3UTR inh: inactive; Peg3 prom inh: inactive; ABHD5-PLIN5 inh: 38; ABHD5 PLIN5 conf: 96; HNF4 counter: 48

Results for O=c1c2cc(F)ccc2sn1-c1ccccc1Cl ?
EWS-Fli inh: inactive; PAX8 inh HTS: inactive; Shn3 3UTR inh: inactive; Peg3 prom inh: inactive; ABHD5-PLIN5 inh: inactive

What do the screens show for `COc1ccccc1/C=C/C=N/n1c(-c2ccc(F)cc2)n[nH]c1=S`?
EWS-Fli inh: inactive; PAX8 inh HTS: inactive; Shn3 3UTR inh: inactive; Peg3 prom inh: inactive; ABHD5-PLIN5 inh: 52.3; ABHD5 PLIN5 conf: inactive; HNF4 counter: inactive

Results for Cc1cc(C)nc(NC(=NCCc2c[nH]c3ccccc23)NC(=O)Nc2ccc(Cl)c(Cl)c2)n1 ?
EWS-Fli inh: inactive; PAX8 inh HTS: inactive; TRPM1 prom inh: inactive; Shn3 3UTR inh: inactive; Peg3 prom inh: inactive; ABHD5-PLIN5 inh: inactive

What do the screens show for `COc1cc(NC(=O)C/C(C)=N/NC(=O)c2cccs2)c(OC)cc1Cl`?
EWS-Fli inh: inactive; PAX8 inh HTS: inactive; TRPM1 prom inh: inactive; Shn3 3UTR inh: inactive; Peg3 prom inh: inactive; ABHD5-PLIN5 inh: 35.6; ABHD5 PLIN5 conf: inactive; HNF4 counter: 15.7

What do the screens show for `COc1ccc2c3c(n(C)c2c1)[C@@H](CO)N(C(=O)C1CCCC1)CC31CN(C)C1`?
EWS-Fli inh: inactive; PAX8 inh HTS: inactive

Results for COc1ccc(CNC(=O)C[C@@H]2C=C[C@H](NC(=O)CN(C)C)[C@@H](CO)O2)cc1 ?
EWS-Fli inh: inactive; PAX8 inh HTS: inactive

What do the screens show for `CCC(=O)NC1=C(Cl)C(=O)C(NC(=O)CC)=C(Cl)C1=O`?
EWS-Fli inh: inactive; PAX8 inh HTS: 86; TRPM1 prom inh: inactive; Shn3 3UTR inh: inactive; Peg3 prom inh: 81; ABHD5-PLIN5 inh: 45; ABHD5 PLIN5 conf: 101; HNF4 counter: 103

How did CCOC(=O)N1CCc2c(sc(NC(=O)CN3CCOCC3)c2C(=O)Nc2ccccc2)C1 do in these assays?
EWS-Fli inh: inactive; PAX8 inh HTS: inactive; TRPM1 prom inh: inactive; Shn3 3UTR inh: inactive; Peg3 prom inh: inactive; ABHD5-PLIN5 inh: 23; ABHD5 PLIN5 conf: inactive; HNF4 counter: inactive

What do the screens show for `CC(O)CNc1cc(N)c([N+](=O)[O-])cc1[N+](=O)[O-]` (stereo not given)?
PAX8 inh HTS: inactive; TRPM1 prom inh: inactive; Shn3 3UTR inh: inactive; Peg3 prom inh: inactive; ABHD5-PLIN5 inh: 23.6; ABHD5 PLIN5 conf: inactive; HNF4 counter: inactive

How did CCOc1ccc(S(=O)(=O)NCc2ccco2)c2ccccc12 do in these assays?
EWS-Fli inh: inactive; TRPM1 prom inh: inactive; Shn3 3UTR inh: inactive; Peg3 prom inh: inactive; ABHD5-PLIN5 inh: 26.2; ABHD5 PLIN5 conf: inactive; HNF4 counter: inactive

Results for Cc1ccc(-n2nc(C)c3c(C)c(CCC(=O)Nc4ccc(CN5CCCC5)cc4)c(C)nc32)cc1 ?
EWS-Fli inh: inactive; PAX8 inh HTS: inactive; TRPM1 prom inh: 65.1; Shn3 3UTR inh: inactive; Peg3 prom inh: 68.0; ABHD5-PLIN5 inh: 29.0; ABHD5 PLIN5 conf: inactive; HNF4 counter: inactive

What do the screens show for `CC(=O)NC[C@H]1[C@H](c2ccc(C3=CCCC3)cc2)[C@@H](CO)N1Cc1cccnc1`?
EWS-Fli inh: inactive; PAX8 inh HTS: inactive

What do the screens show for `C[C@@H]1CN([C@H](C)CO)C(=O)c2cc(NS(=O)(=O)c3ccc(F)cc3)ccc2O[C@H]1CN(C)Cc1ccc(Oc2ccccc2)cc1`?
EWS-Fli inh: inactive; PAX8 inh HTS: inactive

How did COc1ccc(C(=O)N/C(N)=N/c2nc3ccccc3o2)cc1 do in these assays?
PAX8 inh HTS: inactive; TRPM1 prom inh: inactive; Peg3 prom inh: inactive; ABHD5-PLIN5 inh: inactive

How did C[C@@H]1CCCCO[C@@H](CN(C)C(=O)Nc2ccc(C(F)(F)F)cc2)[C@@H](C)CN([C@H](C)CO)C(=O)c2cc(NC(=O)CCCCCC(=O)Nc3ccccc3N)ccc2O1 do in these assays?
EWS-Fli inh: inactive; PAX8 inh HTS: inactive

Results for CCCC#Cc1ccc([C@@H]2[C@@H](CO)N3CCCCN(CCC)C[C@@H]23)cc1 ?
EWS-Fli inh: inactive; PAX8 inh HTS: inactive

How did CC1CCN(S(=O)(=O)c2ccc(NC(=O)Cc3ccccc3)cc2)CC1 do in these assays?
EWS-Fli inh: inactive; TRPM1 prom inh: inactive; Shn3 3UTR inh: inactive; Peg3 prom inh: inactive; ABHD5-PLIN5 inh: 33.3; ABHD5 PLIN5 conf: 49.9; HNF4 counter: inactive

How did C[C@H]1CN([C@@H](C)CO)C(=O)c2cc(NC(=O)CCCN(C)C)ccc2O[C@H]1CN(C)C(=O)NC1CCCCC1 do in these assays?
PAX8 inh HTS: inactive

What do the screens show for `O=C1OC(c2ccc(Cl)cc2)=N/C1=C\C=C\c1ccco1`?
EWS-Fli inh: inactive; PAX8 inh HTS: inactive; TRPM1 prom inh: inactive; Shn3 3UTR inh: inactive; Peg3 prom inh: inactive; ABHD5-PLIN5 inh: 53; ABHD5 PLIN5 conf: inactive; HNF4 counter: 17
